{"source": "the supplement of paper PMC9492666", "note": "Structures can show the parent of a compound that is named as a salt.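 Note: viability read out with the CCK-8 kit in 96-well plates, screening a set of 303 compounds acting on lipid metabolism targets.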"}
{"system": "HCC1937", "test": "relative cell viability, compound alone, vs DMSO (fraction of DMSO control); higher = less growth inhibition", "conditions": "72 h"}
{"smiles": "C[C@@H]1C(=O)O[C@H]2[C@H](O)[C@@]34O[C@@H]5OC(=O)[C@H](O)[C@@]56[C@H](C(C)(C)C)[C@H](O)C(OC3=O)[C@]64[C@@]12O", "note": "(stereo not given in full) [Ginkgolide C]", "relative cell viability": 1.15}
{"smiles": "Cc1cc(SCc2sc(-c3ccc(C(F)(F)F)c(F)c3)nc2C)ccc1OCC(=O)O", "relative cell viability": 1.21}
{"smiles": "O=C(Oc1ccc([N+](=O)[O-])cc1)N1CCC(C(O)(c2ccc3c(c2)OCO3)c2ccc3c(c2)OCO3)CC1", "relative cell viability": 0.911}
{"smiles": "C[C@]12CC[C@@H](O)C[C@@H]1CC[C@@H]1[C@@H]2CC[C@]2(C)C(=O)CC[C@@H]12", "note": "[Androsterone]", "relative cell viability": 1.33}
{"smiles": "CCC1=N[C@H]2C[C@@]3(C(=O)N(OC)c4ccccc43)[C@H]3CC1[C@@H]2CO3", "note": "[Humantenmine]", "relative cell viability": 0.922}
{"smiles": "NNC(=O)c1nn(Cc2ccc(Cl)cc2Cl)c2ccccc12", "note": "[Adjudin]", "relative cell viability": 0.767}
{"smiles": "C[C@@]12C[C@@H](c3ccoc3)OC(=O)[C@@H]1CC[C@]1(C)[C@H]2[C@@H]2C=C[C@@]1(O)C(=O)O2", "note": "[Columbin]", "relative cell viability": 0.968}
{"smiles": "O=C1C=CC[C@@H]2[C@H]3CCCN4CCC[C@@H](CN12)[C@@H]34", "note": "[Sophocarpine]", "relative cell viability": 0.762}
{"smiles": "CC(C)=CCC[C@](C)(O)[C@H]1CC[C@]2(C)[C@@H]1[C@H](O)C[C@@H]1[C@@]3(C)CC[C@H](O)C(C)(C)[C@@H]3[C@@H](O[C@@H]3O[C@H](CO)[C@@H](O)[C@H](O)[C@H]3O)C[C@]12C", "note": "[Ginsenoside Rh1]", "relative cell viability": 1.09}
{"smiles": "COc1ccc(CN2CCNCC2)c(OC)c1OC", "note": "[Trimetazidine dihydrochloride]", "relative cell viability": 1.09}
